Experimental data published in PubChem BioAssay (NCATS).
Results filed as inconclusive are left out. Activity calls are given as the source filed them. The call rests on the fitted dose curve; in most records, active means well fitted curve in the direction sought with a large enough effect; inconclusive means small, poorly fitted or top-dose-only effect, or another doubt; inactive means no such curve, though single readings can be large; an effect the other way counts as inactive or inconclusive. *1 amine or outer side, *2 acyl side, *3 side chain or, on linkers, in order; H or OH if unused. Where a SMILES comes first, the peptide text is derived from it. Bridges are numbered along the chain shown (N, C = ends). [ ]: non-standard residue; d: D form. The star is where a group is joined. ξ: configuration not given here. X10 = NC1=NCCC(C(N[*:1])C(=O)[*:2])N1; ΔAla(3-NHCONH2) = NC(=O)NC=C(N)C(=O)O; ξβ3hOrn = NCCCC(N)CC(=O)*; Dap = NC[CH](N)C(=O)O

Tests used:
[1] = qHTS to identify inhibitors of the type 1 interferon - major histocompatibility complex class I in skeletal muscle: primary screen against the NCATS Pharmaceutical Collection (AID 1347407);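 further: luminescence of HiBiT knocked into endogenous HLA-B as interferon-induced MHC class I level; on the % scale 0 is the no-effect control and ±100 the full control effect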
How it was run: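 Immortalized human myoblasts (C25cl48) with HiBiT knocked into endogenous HLA-B*08:01 were stimulated with 4.0 ng/ml IFN-beta and treated with compounds ([…] top 46 uM) for 24 hrs at 37 C. HiBiT lytic luminescence read.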

[2] = target: Protein phosphatase 1D (Homo sapiens) (UniProt O15297); experiment: RapidFire Mass Spectrometry qHTS Assay for Modulators of WT P53-Induced Phosphatase 1 (WIP1) (AID 1347424);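 further: amount of dephosphorylated VEPPL-S-QETFS peptide product formed by WIP1; series mostly up to about 63 µM; plate controls were DMSO wells for no effect and GSK830371 inhibitor control at 10 µM for full effect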
Chain of Protein phosphatase 1D (Homo sapiens) (O15297 whole entry, looked up): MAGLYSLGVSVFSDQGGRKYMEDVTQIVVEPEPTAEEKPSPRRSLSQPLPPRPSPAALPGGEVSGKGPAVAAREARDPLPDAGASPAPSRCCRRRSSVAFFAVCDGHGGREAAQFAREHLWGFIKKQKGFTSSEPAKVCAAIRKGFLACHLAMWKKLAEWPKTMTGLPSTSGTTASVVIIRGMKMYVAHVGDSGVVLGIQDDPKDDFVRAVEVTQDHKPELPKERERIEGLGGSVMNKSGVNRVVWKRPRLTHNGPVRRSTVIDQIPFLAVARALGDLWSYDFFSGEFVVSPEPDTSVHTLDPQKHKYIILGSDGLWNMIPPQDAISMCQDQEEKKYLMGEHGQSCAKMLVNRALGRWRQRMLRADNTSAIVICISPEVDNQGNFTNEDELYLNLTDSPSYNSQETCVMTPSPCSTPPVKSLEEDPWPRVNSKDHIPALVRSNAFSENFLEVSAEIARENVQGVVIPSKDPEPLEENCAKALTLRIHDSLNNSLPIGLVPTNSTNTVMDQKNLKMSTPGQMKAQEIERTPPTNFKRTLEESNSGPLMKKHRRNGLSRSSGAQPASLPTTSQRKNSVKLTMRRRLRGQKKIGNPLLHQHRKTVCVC
How it was run: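 10 nM WIP1 + cpd, 1 h RT; + 2 uM VEPPL-pS-QETFS, 5 min RT; stop 0.5% formic acid; labelled product standard 1 uM; RapidFire MS. Buffer 50 mM Tris pH 7.5, 30 mM MgCl2, 1 mM TCEP.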

[3] = target: Protein phosphatase 1D (Homo sapiens) (UniProt O15297); experiment: Rhodamine-PBP qHTS Assay for Modulators of WT P53-Induced Phosphatase 1 (WIP1) (AID 1347425); further: % of control where 0% means no effect
How it was run: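 Read-out: Rhodamine-PBP fluorescence (ex 525/em 598 nm) for released Pi, read each minute for 11 min after adding 10 uM VEPPL-pS-QETFS; signal taken as f1 minus pre-substrate f0. Enzyme 5 nM WIP1 with 1 hr room-temperature compound preincubation.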

[4] = Primary qHTS for inhibitors of La Crosse Virus (LACV) - induced cell death in SH-SY5Y cells (AID 1508616);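 further: top concentration of the series differs between compounds; 0% = infected DMSO wells and 100% = uninfected DMSO wells; higher means more rescue of cells from virus-induced death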
How it was run: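 Readout was luminescence from ATPLite 1step added after a 6-day LACV infection (0.01 MOI) of SH-SY5Y cells that had received pin-transferred compound 24 hr after seeding.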

[5] = target: Calcium and integrin-binding protein 1 (Homo sapiens) (UniProt Q99828); experiment: Primary qHTS for Identification of Calcium Integrin Binding Protein 1 (CIB1) Competitor (AID 1508620);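 further: GST tagged CIB1 binding a fluorescein labelled alphaIIb integrin peptide tracer; top concentration of the series differs between compounds; on the % scale 0 is the no-effect control and ±100 the full control effect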
Chain of Calcium and integrin-binding protein 1 (Homo sapiens) (Q99828 whole entry, looked up): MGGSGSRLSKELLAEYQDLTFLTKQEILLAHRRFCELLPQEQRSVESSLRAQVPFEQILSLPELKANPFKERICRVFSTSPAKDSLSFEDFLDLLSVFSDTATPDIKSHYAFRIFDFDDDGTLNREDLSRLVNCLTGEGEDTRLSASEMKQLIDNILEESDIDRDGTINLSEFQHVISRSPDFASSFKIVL
How it was run: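 CIB1-GST (1 uM final) and compound incubated 15 min at room temperature before adding FITC-alphaIIb peptide tracer (100 nM final). Competition for binding read by fluorescence polarization (ex 480, em 540) after another 15 min at room temperature.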

O=c1[nH]c2ccccc2c(=O)n1CCCl
inactive: Potency [1] | Potency [2] | outcome [3] | outcome [4] | Potency [5]

N#Cc1cc(NC(=O)C(=O)O)c(Cl)c(NC(=O)C(=O)O)c1
inactive: Potency [1] | Potency [2] | outcome [3] | outcome [4] | Potency [5]

OC(CCCN1CCCCC1)(c1ccccc1)c1ccccc1
inactive: Potency [1] | Potency [2] | outcome [3] | outcome [4] | Potency [5]

CCOC(=O)C(=O)CCCCCCl
inactive: Potency [1] | Potency [2] | outcome [3] | outcome [4] | Potency [5]

CCOc1ccccc1OCC1CNCCO1 (stereo not given)
inactive: Potency [1] | Potency [2] | outcome [3] | outcome [4] | Potency [5]

CC(=O)N[C@@H](CCC(N)=O)C(=O)O
inactive: Potency [1] | Potency [2] | outcome [3] | outcome [4] | Potency [5]

COc1ccccc1N1CCN(CC(O)COc2cc(OC)c(OC)c(OC)c2)CC1 (stereo not given)
inactive: Potency [1] | Potency [2] | outcome [3] | outcome [4] | Potency [5]

CCOC(=O)NNc1nncc2ccccc12
inactive: Potency [1] | Potency [2] | outcome [3] | outcome [4] | Potency [5]

CC(=O)OC/C=C(C)/C=C/C=C(C)/C=C/C1=C(C)CCCC1(C)C
inactive: Potency [1] | Potency [2] | outcome [3] | outcome [4] | Potency [5]

COc1ccc(CCC(C)=O)cc1
inactive: Potency [1] | Potency [2] | outcome [3] | outcome [4] | Potency [5]

O=C(Oc1ccccc1)c1cccc(C(=O)Oc2ccccc2)c1
inactive: Potency [1] | Potency [2] | outcome [3] | outcome [4] | Potency [5]

NCC[C@H](O)C(=O)N[C@@H]1C[C@H](N)[C@@H](O[C@H]2O[C@H](CN)[C@@H](O)[C@H](O)[C@@H]2O)[C@H](O)[C@@H]1O[C@H]1O[C@H](CO)[C@@H](O)[C@H](N)[C@@H]1O
inactive: activity change, negative = inhibition [1] -1.93% [at 0.727 µM] | activity change, negative = inhibition [2] 3.64% [at 0.505 µM] | activity change, negative = inhibition [3] 3.01% [at 0.575 µM] | activity change [4] 4.33% [at 0.0343 µM] | activity change, negative = inhibition [5] 3.05% [at 1.07 µM]

CN1Cc2cc(C(=O)N3CCC(C4CCNCC4)CC3)ccc2NC(CC(=O)O)C1=O (stereo not given)
inactive: Potency [1] | Potency [2] | outcome [3] | outcome [4] | Potency [5]

CC(C)C[C@H](NC(=O)CNC(=O)[C@H](Cc1ccc(O)cc1)NC(=O)[C@H](CO)NC(=O)[C@H](Cc1c[nH]c2ccccc12)NC(=O)[C@H](Cc1cnc[nH]1)NC(=O)[C@@H]1CCC(=O)N1)C(=O)N[C@@H](CCCN=C(N)N)C(=O)N1CCC[C@H]1C(=O)NCC(N)=O (stereo in doubt)
inactive: Potency [1] | Potency [2] | outcome [3] | outcome [4] | Potency [5]

OCc1cccnc1
inactive: Potency [1] | Potency [2] | outcome [3] | outcome [4] | Potency [5]

CN1C(=O)c2ccccc2C1=O
inactive: Potency [1] | Potency [2] | outcome [3] | outcome [4] | Potency [5]

NCCCC(N)CC(=O)NCC1NC(=O)C(CO)NC(=O)C(N)CNC(=O)C(C2CCN=C(N)N2)NC(=O)C(=CNC(N)=O)NC1=O (stereo not drawn) (H-[Dap]S[Dap](ξβ3hOrn)[ΔAla(3-NHCONH2)][X10]; lactam 1-C; configuration not given here)
inactive: activity change, negative = inhibition [1] -9.07% [at 0.727 µM] | activity change, negative = inhibition [2] 2.35% [at 0.505 µM] | activity change, negative = inhibition [3] 11.7% [at 0.575 µM] | activity change [4] 8.73% [at 0.0343 µM] | activity change, negative = inhibition [5] -1.21% [at 1.07 µM]

CCO[C@H](Cc1ccc(OCCc2ccc(OS(C)(=O)=O)cc2)cc1)C(=O)O
inactive: Potency [1] | Potency [2] | outcome [3] | outcome [4] | Potency [5]

C[C@@H](C1=C(CCN(C)C)Cc2ccccc21)c1ccccn1
inactive: Potency [1] | Potency [2] | outcome [3] | outcome [4] | Potency [5]

O=C1c2ccccc2CCc2ccccc21
inactive: Potency [1] | Potency [2] | outcome [3] | outcome [4] | Potency [5]

Cc1cc(=O)oc2cc(O[C@@H]3SC[C@@H](O)[C@H](O)[C@H]3O)ccc12
inactive: Potency [1] | Potency [2] | outcome [3] | outcome [4] | Potency [5]

COC(=O)c1cc(Cl)ccc1OC
inactive: Potency [1] | Potency [2] | outcome [3] | outcome [4] | Potency [5]

COCCc1ccccn1
inactive: Potency [1] | Potency [2] | outcome [3] | outcome [4] | Potency [5]

Cc1coc2ccccc2c1=O
inactive: Potency [1] | Potency [2] | outcome [3] | outcome [4] | Potency [5]

CCC[C@H](N[C@@H](C)C(=O)N1[C@H](C(=O)O)C[C@@H]2CCCC[C@@H]21)C(=O)OCC
inactive: Potency [1] | Potency [2] | outcome [3] | outcome [4] | Potency [5]

CCCc1ccc(OCC(=O)N2CCN(C(=O)COc3ccc(CCC)cc3OC)CC2)c(OC)c1
inactive: Potency [1] | Potency [2] | outcome [3] | outcome [4] | Potency [5]

N#CSCC(=O)O
inactive: Potency [1] | Potency [2] | outcome [3] | outcome [4] | Potency [5]

Cc1cnc(NS(=O)(=O)c2ccc(N)cc2)nc1
inactive: Potency [1] | Potency [2] | outcome [3] | outcome [4] | Potency [5]

CCOC(=O)N1CCC(Nc2ccc(Cl)cc2N)CC1
inactive: Potency [1] | Potency [2] | outcome [3] | outcome [4] | Potency [5]

C#Cc1ccc(-c2ccccc2F)cc1
inactive: Potency [1] | Potency [2] | outcome [3] | outcome [4] | Potency [5]

COC(=O)/C=C(/C)N
inactive: Potency [1] | Potency [2] | outcome [3] | outcome [4] | Potency [5]

Cc1ccc(-c2ccccc2C#N)cc1
inactive: Potency [1] | Potency [2] | outcome [3] | outcome [4] | Potency [5]

O=C(O)c1cn(C2CC2)c2cc(Cl)c(F)cc2c1=O
inactive: Potency [1] | Potency [2] | outcome [3] | outcome [4] | Potency [5]
